PglD inh = blocks C. jejuni PglD acetyltransferase activity. purified PglD enzyme, DTNB colorimetric CoA detection. inhibition, % at 12.5 µM. 0.098% of 360,000 active. AID 602405; in the data active means inhibition above about 16%, passing the limit was not always enough
NSD2 inh = inhibitors of human histone methyltransferase NSD2 | 0.54% of 310,000 active | inhibition, % at 12.5 µM | NSD2 peptide methylation, AlphaScreen, 120 min | O96028; in the data active means inhibition above about 50%
Target sequence (O96028 whole entry, looked up): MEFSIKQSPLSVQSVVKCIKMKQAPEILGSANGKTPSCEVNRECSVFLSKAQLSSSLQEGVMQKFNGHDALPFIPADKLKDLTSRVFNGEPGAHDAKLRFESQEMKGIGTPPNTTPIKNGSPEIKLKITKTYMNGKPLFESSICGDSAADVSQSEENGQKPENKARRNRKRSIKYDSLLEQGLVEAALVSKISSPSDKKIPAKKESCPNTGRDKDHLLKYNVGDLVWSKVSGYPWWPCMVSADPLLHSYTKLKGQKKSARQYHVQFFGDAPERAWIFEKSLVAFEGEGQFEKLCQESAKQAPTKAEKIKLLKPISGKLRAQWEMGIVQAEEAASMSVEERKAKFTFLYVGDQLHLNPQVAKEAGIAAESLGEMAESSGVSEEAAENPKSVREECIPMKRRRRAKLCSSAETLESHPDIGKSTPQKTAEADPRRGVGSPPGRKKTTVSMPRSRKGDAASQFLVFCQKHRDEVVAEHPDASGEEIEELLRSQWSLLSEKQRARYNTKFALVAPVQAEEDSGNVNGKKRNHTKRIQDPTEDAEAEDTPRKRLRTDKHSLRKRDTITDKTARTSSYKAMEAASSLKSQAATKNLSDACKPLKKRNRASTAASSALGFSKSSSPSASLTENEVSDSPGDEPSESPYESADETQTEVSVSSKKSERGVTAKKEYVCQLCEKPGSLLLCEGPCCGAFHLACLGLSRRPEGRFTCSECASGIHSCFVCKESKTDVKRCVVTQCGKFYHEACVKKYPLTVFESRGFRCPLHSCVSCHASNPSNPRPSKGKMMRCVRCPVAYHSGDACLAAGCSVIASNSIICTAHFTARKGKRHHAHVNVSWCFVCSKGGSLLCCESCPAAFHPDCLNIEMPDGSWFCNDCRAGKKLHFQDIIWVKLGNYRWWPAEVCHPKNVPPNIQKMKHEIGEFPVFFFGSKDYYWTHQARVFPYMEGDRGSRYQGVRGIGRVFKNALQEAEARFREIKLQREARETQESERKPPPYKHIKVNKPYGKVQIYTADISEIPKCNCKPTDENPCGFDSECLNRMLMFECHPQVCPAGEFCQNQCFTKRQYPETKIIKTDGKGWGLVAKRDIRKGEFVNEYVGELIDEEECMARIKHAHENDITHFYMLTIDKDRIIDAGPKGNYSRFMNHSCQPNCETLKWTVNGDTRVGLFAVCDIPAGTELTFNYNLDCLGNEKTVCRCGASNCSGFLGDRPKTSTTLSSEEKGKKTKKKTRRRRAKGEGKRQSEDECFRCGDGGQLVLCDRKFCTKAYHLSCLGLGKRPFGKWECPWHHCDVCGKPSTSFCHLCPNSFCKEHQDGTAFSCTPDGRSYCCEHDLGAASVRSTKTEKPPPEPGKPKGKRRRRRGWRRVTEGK
CFTR F508del cor = correctors of CFTR F508del function in bronchial epithelial cells; AID 720511; activity (quench increase), % at 7.58 µM; CFBE cells, YFP halide quenching; stimulated with forskolin plus potentiator P3; % fluorescence drop versus neutral controls; 0.36% of 350,000 active;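 active means mean added fluorescence quench of at least 8% versus neutral control, with both replicates also reaching 8%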;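 further: cells transiently co-express mutant CFTR-F508del with the halide-sensitive YFP; corrector assay measuring rescue of mutant channel to the surface after 24 h compound exposure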
ALR inh = inhibitors of human sulfhydryl oxidase ALR; P55789; purified ALR, DTT oxidation, H2O2 HRP-luminol luminescence; inhibition, % (concentration not given with the values); 3.8% of 290,000 active; AID 485317;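 active means mean replicate inhibition above about 79%, with every replicate also reaching it, limit read from the data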
Env fusion inh = HIV envelope-mediated fusion inhibition; HeLa-JRFL Env/CEM21 cell fusion, luciferase; inhibition, % at 12.3 µM; 1.1% of 360,000 active; AID 651610;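 active means mean replicate inhibition score of at least 50 and every replicate individually at or above 50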;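 further: 0% = plate neutral controls and 100% = maraviroc near 300 nM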
CASP6 VEID inh = blocks human caspase-6 cleavage activity | AID 686996 | inhibition, % at 12.5 µM | 0.53% of 350,000 active | purified caspase-6, Z-VEID-R110 cleavage fluorescence;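 active means mean inhibition across replicates at least about 35%, with every replicate also reaching that limit, limit read from the data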;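 further: 0% = median of neutral control wells and 100% = no fluorescence left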
* hit, by the source's call; [ ] = dose if it differs, or a comment. Rows were chosen to be rich in hits. Some 4.1% of all compounds tested hit in one or more screens of this group.

`COc1ccc2c(c1)c(=O)oc1c(C)c(OCc3cc(C(=O)O)oc3C)ccc12` gave PglD inh -9, CFTR F508del cor -1, ALR inh 6, Env fusion inh -10 and CASP6 VEID inh 51*.
COc1ccc(C(C(=O)NC2CCCCC2)N(C(=O)CCl)c2ccc(C)cc2)cc1 (stereo not given) was read as NSD2 inh 1, ALR inh -10, Env fusion inh 56* and CASP6 VEID inh -64.
COc1ccc(CNC(=O)CSc2nnc(-c3ccc(NC(C)=O)cc3)n2C)cc1 was read as PglD inh -4, NSD2 inh 1, ALR inh -11 and Env fusion inh 5.
Screening CC=Cc1ccc2n(c1=O)C[C@@H]1[C@@H](CO)[C@H](C(=O)NC3CCC3)N(CCC)[C@H]21 (mixture of isomers) returned CFTR F508del cor 1 and CASP6 VEID inh -1.
Screening CC1=NN(C(=O)c2ccccc2)C(O)(c2ccc(Br)cc2)C1 (stereo not given) returned NSD2 inh 3, CFTR F508del cor 3, ALR inh 11, Env fusion inh 80* and CASP6 VEID inh -3.
Screening COc1ccc(N2C(=O)[C@@H]3[C@H](C2=O)[C@H]2c4ccccc4C=CN2[C@@H]3C(C)=O)cc1 returned PglD inh 0, NSD2 inh 14, CFTR F508del cor 3, ALR inh -11, Env fusion inh 14 and CASP6 VEID inh 84*.
Screening Cc1ccc(N(CC2=NCCN2)c2cccc(O)c2)cc1 returned PglD inh -2, CFTR F508del cor -1, ALR inh 98*, Env fusion inh -12 and CASP6 VEID inh -9.
Screening C[C@H](NC(=O)C[C@H]1CC[C@@H](NC(=O)CN2CCOCC2)[C@@H](CO)O1)c1ccccc1 returned PglD inh 5, CFTR F508del cor 1, Env fusion inh -4[16.7 µM] and CASP6 VEID inh 3.
`COc1ccccc1CNC(=O)C[C@@H]1CC[C@@H]2[C@H](COC[C@@H](O)CN2Cc2ccccc2)O1` gave PglD inh -1, CFTR F508del cor -2 and CASP6 VEID inh 0.
Screening COc1ccc(Cl)cc1NC(=O)CN1CCCCCC1 returned NSD2 inh -6, CFTR F508del cor -2, ALR inh -10, Env fusion inh 3 and CASP6 VEID inh 0.
O=C(C[C@@H]1CC[C@@H](NS(=O)(=O)c2ccccc2)[C@@H](CO)O1)NCc1ccccc1F was read as PglD inh 3, CFTR F508del cor -1, Env fusion inh -2[16.7 µM] and CASP6 VEID inh 1.
Screening CCOCCn1c(CN2CCN(c3cccc(Cl)c3)CC2)nc2c1c(=O)n(C)c(=O)n2C returned PglD inh 9, CFTR F508del cor -4, Env fusion inh 36 and CASP6 VEID inh 0.
Screening Cc1cc(C)cc(NC(=O)C2CCCN(S(=O)(=O)c3cnc[nH]3)C2)c1 (stereo not given) returned PglD inh 4, CFTR F508del cor -1, ALR inh 42, Env fusion inh -8 and CASP6 VEID inh 0.
For COc1ccc(CCn2c(C)cc(C(=O)CSc3nc(N)cc(=O)[nH]3)c2C)cc1 the results were PglD inh -5, NSD2 inh 4 and Env fusion inh 70*.
Screening O=C1CC(NS(=O)(=O)c2cccs2)CN1c1ccc(F)cc1 (stereo not given) returned NSD2 inh -1, CFTR F508del cor -2, ALR inh -1, Env fusion inh 2 and CASP6 VEID inh 2.
Screening O=C(COC(=O)c1cccs1)Nc1cccc(S(=O)(=O)NC2=NCCCCC2)c1 returned NSD2 inh 1, CFTR F508del cor 0, ALR inh 1, Env fusion inh 12 and CASP6 VEID inh -6.
`COc1ccccc1Nc1nc(-c2sc(NC(=O)C(C)(C)C)nc2C)cs1` gave PglD inh -5, CFTR F508del cor 14*, ALR inh -13, Env fusion inh 31 and CASP6 VEID inh 1.
CS(=O)(=O)Nc1ccc2c(c1)[C@H]1C[C@@H](CC(=O)NCCN3CCCCC3)O[C@@H](CO)[C@H]1O2 was read as PglD inh 1, CFTR F508del cor 1, Env fusion inh 67*[16.7 µM] and CASP6 VEID inh -2.
O=C(Nc1ccc(O)cc1)c1ccc2c(c1)C(=O)N(N1C(=O)c3ccccc3C1=O)C2=O was read as PglD inh -3, NSD2 inh -1, CFTR F508del cor 0, ALR inh 91*, Env fusion inh 2 and CASP6 VEID inh 9.
For CCCCC1(Cc2cccc([N+](=O)[O-])c2)C(=O)N(c2ccccc2)N(c2ccccc2)C1=O the results were PglD inh 1, NSD2 inh 2 and Env fusion inh 120*.
Screening C[C@H]1CN([C@@H](C)CO)C(=O)c2c(c3ccccc3n2C)-c2ccccc2CO[C@H]1CN(C)Cc1cccc(F)c1 returned PglD inh -1, CFTR F508del cor 6, Env fusion inh 67* and CASP6 VEID inh 3.
`CC(C)(C)[C@@H]1C=C(C(=O)N2CCCCCCC2)O[C@H](OCc2ccc(CO)cc2)C1` gave PglD inh -7, CFTR F508del cor -2, Env fusion inh 3[16.7 µM] and CASP6 VEID inh 0.
Cc1ccc(NC(=O)CSc2nc3ncc(Br)cc3[nH]2)cc1C was read as PglD inh 0, NSD2 inh 1, CFTR F508del cor 1, ALR inh -1, Env fusion inh 2 and CASP6 VEID inh -2.
`COc1ccc(N/N=C(\C#N)C(=N)N2CCCCC2)cc1` gave CFTR F508del cor -1, ALR inh 99*, Env fusion inh 10 and CASP6 VEID inh 1.
Cc1cccc(C(=O)Nc2ccc(O)cc2)c1 was read as PglD inh 0, NSD2 inh 1, ALR inh 99* and Env fusion inh -42.
CCc1ccc(O)c(N=Cc2ccccc2O)c1 was read as CFTR F508del cor 0, ALR inh 74 and CASP6 VEID inh 0.
Screening C[C@@H]1CCCCO[C@@H](CN(C)Cc2ccccc2)[C@@H](C)CN([C@H](C)CO)C(=O)c2cc(NS(=O)(=O)c3cn(C)cn3)ccc2O1 returned PglD inh 6, CFTR F508del cor -1, Env fusion inh 24[16.7 µM] and CASP6 VEID inh -3.
Screening O=C(O)Cn1c(SCc2ccccc2)nc2ccccc21 returned PglD inh 2, NSD2 inh 0 and ALR inh -7.
For COc1cc(/C=C/C=C2/CC/C(=C/C=C/c3ccc(O)c(OC)c3)C2=O)ccc1O the results were NSD2 inh 1, CFTR F508del cor 0, Env fusion inh -5 and CASP6 VEID inh 52*.
For O=C(C[C@@H]1C=C[C@@H](NS(=O)(=O)c2ccc(F)cc2)[C@H](CO)O1)NCc1ccccc1F the results were CFTR F508del cor 1 and CASP6 VEID inh -2.

Source: PubChem (Broad Institute)
